# Rows were chosen to be rich in hits. Some 2.4% of all compounds tested hit in one or more screens of this group.
# Pol eta inh: blocks human DNA polymerase eta activity. Q9Y253. recombinant Pol eta, fluorescent DNA replication assay. Potency, µM (doses to about 114 µM), hits mostly inhibitors. actives 1.2% (n = 390,000). AID 588591
#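 Fluorescent replication assay: 50 nM final substrate added after a 15 min room-temperature compound preincubation with 10 nM enzyme. Signal taken at 0 min and again at 10 min.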
# POLK inh: blocks human DNA polymerase kappa activity; Potency, µM (series often up to 107 µM), most hits filed as inhibitors; purified Pol kappa, fluorescent DNA synthesis assay, 10 min; actives 0.53% (n = 400,000)
# Target sequence (Q9UBT6 whole entry, looked up): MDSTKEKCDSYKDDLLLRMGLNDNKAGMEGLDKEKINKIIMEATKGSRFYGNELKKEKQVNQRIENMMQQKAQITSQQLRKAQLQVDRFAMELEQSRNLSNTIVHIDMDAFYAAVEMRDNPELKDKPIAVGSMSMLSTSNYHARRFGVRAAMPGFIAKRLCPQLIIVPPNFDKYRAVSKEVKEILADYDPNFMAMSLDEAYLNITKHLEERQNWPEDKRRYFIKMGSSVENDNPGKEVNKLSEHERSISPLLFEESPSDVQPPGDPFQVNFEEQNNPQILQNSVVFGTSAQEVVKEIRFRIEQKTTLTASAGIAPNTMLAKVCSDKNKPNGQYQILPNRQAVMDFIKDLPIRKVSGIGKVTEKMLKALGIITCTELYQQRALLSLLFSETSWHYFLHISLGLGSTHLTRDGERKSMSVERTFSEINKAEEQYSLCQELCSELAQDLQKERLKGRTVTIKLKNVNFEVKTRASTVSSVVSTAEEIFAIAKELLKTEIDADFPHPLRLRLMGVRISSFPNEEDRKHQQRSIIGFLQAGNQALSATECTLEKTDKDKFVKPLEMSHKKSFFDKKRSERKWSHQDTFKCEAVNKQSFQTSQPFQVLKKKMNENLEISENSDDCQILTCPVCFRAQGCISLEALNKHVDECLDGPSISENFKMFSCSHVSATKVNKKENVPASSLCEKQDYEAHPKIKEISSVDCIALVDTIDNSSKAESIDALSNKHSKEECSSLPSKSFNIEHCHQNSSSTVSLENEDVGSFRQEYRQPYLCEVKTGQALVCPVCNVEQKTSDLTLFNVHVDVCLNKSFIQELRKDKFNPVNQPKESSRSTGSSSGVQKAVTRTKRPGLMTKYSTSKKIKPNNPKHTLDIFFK
#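 Readout: fluorescence, taken kinetically at 0 and 10 min. Conditions: 10 nM Pol kappa, 15 min RT compound preincubation, 50 nM substrate final. Controls: enzyme-free buffer wells.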
# FEN1 inhibitor: inhibitors of human flap endonuclease 1; P39748; Recombinant FEN1 flap cleavage, fluorescence, 15 min; Potency, µM (top dose mostly 114 µM), actives largely listed as inhibitors; actives 0.35% (n = 390,000); also: nearly all actives have a fitted effect of over 65% in size
#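 Reaction started by adding substrate (50 nM final) to 10 nM enzyme after 15 min room-temperature compound preincubation. Reads at 0 and 15 min, with data normalized and fitted to a four-parameter Hill equation.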
# WRN inhibitor: WRN helicase (human) inhibition | Potency, µM (series often up to 114 µM), most hits filed as inhibitors | AID 651768 | WRN helicase unwinding, fluorescent forked duplex, kinetic | Q14191 | actives 0.46% (n = 360,000); also: nearly all actives have a fitted effect of over 55% in size
#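 WRN at 20 nM final preincubated with compound 15 min at room temperature; reaction started with 100 nM fluorophore/quencher forked duplex oligonucleotide and 2 mM ATP final. Unwinding followed kinetically by red fluorescence (ex 525, em 598 nm).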
# POLB inh: inhibitors of human DNA polymerase beta. P06746. Pol beta primer extension/strand displacement, fluorescence kinetic. Potency, µM (titrated, usually from 114 µM), usual class: inhibitors. actives 1.3% (n = 340,000)
#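 Pol beta (10 nM) and compounds were preincubated 15 min at room temperature, then 50 nM substrate (final) started primer extension/strand displacement. Reads were taken at 0 and 10 min; concentration-response data were fitted to a four-parameter Hill equation.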
# Pol iota inh: blocks human DNA polymerase iota activity. Pol iota fluorescent replication assay, 10 min. Potency, µM (doses to about 115 µM), usual class: inhibitors. actives 1% (n = 390,000)
#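 Pol iota at 10 nM preincubated 15 min with compounds at room temperature; reaction started with fluorescent substrate, 50 nM final. Fluorescence read kinetically at 0 and 10 min; buffer-only wells as negative control.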
# Hits are given with their value; n = inactive; u = inconclusive; x = no result shown; [ ] = dose if it differs, or a comment. Calls follow the shape of the dose curve; as a rule, active = well fitted curve in the direction sought with a large enough effect; inconclusive = small, poorly fitted or top-dose-only effect, or another doubt; inactive = no such curve, though single readings can be large; an effect the other way counts as inactive or inconclusive.
SMILES,Pol eta inh,POLK inh,FEN1 inhibitor,WRN inhibitor,POLB inh,Pol iota inh
CS(=O)(=O)N1CCC2(CC1)CN(C(=O)Nc1ccccc1)C2,x,n,x,x,x,x
Cc1cc(=O)[nH]c(SCC(=O)N2CCc3ccccc3C2)n1,n,n,n,n,n,n
Cc1ccc(CN2C(=O)C(=O)c3cc(Br)cc(C)c32)cc1,n,n,u,x,n,n
O=c1c(C(c2ccccc2)c2c(O)sc3ccccc3c2=O)c(O)sc2ccccc12,n,n,n,n,31.6µM,n
C#CCOCCOCCOCCNc1nc(N2CCN(C(=O)CCCCCCCCCCNC(=O)[C@@H](CCSC)n3cc(CCO)nn3)CC2)nc(N2CCN(C(=O)CCCCCCCCCCNC(=O)[C@H](CCCN=C(N)N)n3cc(C[C@@H](C)CC)nn3)CC2)n1,79µM,n,20µM,50µM,x,u
COc1cc(/C=C2\C(=N)N3N=C(C)SC3=NC2=O)cc(OC)c1OCCOc1ccccc1C,n,n,n,n,n,u
COC(=O)CCSc1cc(NCCOC(C)=O)c([N+](=O)[O-])c2nonc12,u,n,u,n,n,u
O=C(O)c1ccccc1C(=O)Nc1n[nH]c(=S)s1,n,n,n,n,22.4µM,n
O=c1cnc2cnc(Oc3ccccc3)nc2n1CCc1ccccc1,x,n,x,x,x,x
CCC(C)/C=C/C1=CC2=C(Cl)C(=O)C3(C)OC(=O)C(C(=O)C(C)C(C)O)C3C2=CO1 (stereo not given),u,79µM,n,n[11.6 µM],22µM,u
CCC(C(=O)O)n1c2ccccc2c2cn[nH]c(=O)c21 (stereo not given),u,n,n,n[11.6 µM],22µM,n
CCOc1ccccc1NC(=O)Cn1c(=O)n(CCCC(=O)NCCOC)c(=O)c2cc(OC)c(OC)cc21,n,u,n,x,n,89.1µM
Nc1cccc(/C=C/c2ccnc3ccccc23)c1,x,n,n,x,x,n
O=C(c1ccccc1)c1ccc2nc(N3CCN(C(=O)c4ccco4)CC3)c3nncn3c2c1,n,n,n,n,n,79µM
COc1ccc(CN2CC[C@H]3C=CC[C@@H](C(=O)Nc4ccccc4)[C@H]3C2=O)cc1OC,x,n,n,x,x,u
CC1=C(C(=O)Nc2ccccc2)C(c2cccc(O)c2)n2nc(-c3ccccc3Cl)nc2N1 (stereo not given),n,n,n,x,n,n
Cc1cc(O)c(C=O)c2c1C(=O)Oc1c(CO)c(O)c3c(c1O2)C(O)OC3=O (stereo not given),2.8µM,0.79µM,3.5µM,3.5µM,2.2µM,1.1µM
CCc1ccccc1NC(=O)CNC(=O)c1ccc(OCc2cn3ccccc3n2)cc1,n,n,n,n,x,44.7µM
O=C(Nc1ccccc1C(F)(F)F)N1CCOc2ccc(Cl)cc21,n,n,n,x,u,n
CN1/C(=C\P(=O)(N(C)C)N(C)C)C(C)(C)c2ccccc21,n,n,n,50µM,n,u
CCOc1cc(/C=C2/C(=N)N3C(=NC2=O)SN=C3S(=O)(=O)C(C)C)ccc1OC(=O)c1ccco1,45µM,n,n,n[11.6 µM],n,n
COc1cccc2cc(C(=O)NCc3ccco3)c(=Nc3ccc(C(=O)O)cc3)oc12,89µM,n,u,n,n,n
NC(=O)[C@@H]1CCCN1,x,n,x,x,x,x
COc1cccc(C2CC(c3ccc(NS(C)(=O)=O)cc3)=NN2C(=O)c2ccccc2)c1OC (stereo not given),u,n,n,n,n,89µM
Cc1ccc(S(=O)(=O)Nc2ccc3cc([N+](=O)[O-])ccc3c2[N+](=O)[O-])cc1,79.4µM,n,n,n[11.6 µM],x,u
SMILES,Pol eta inh,POLK inh,FEN1 inhibitor,WRN inhibitor,POLB inh,Pol iota inh
Cc1ccc2c(c1)C(=O)OC(C(=O)Nc1ccc(C(=O)O)cc1)C2 (stereo not given),n,n,n,x,n,89µM
COc1ccc2c(C)c(CCC(=O)NCc3ccccc3Cl)c(=O)oc2c1C,n,n,n,x,n,n
COc1ccc(OC)c(NC(=O)CCc2c(C)nn(-c3ccc(N4CCCC4)nn3)c2C)c1,n,n,n,x,n,n
COc1ccccc1CCNC(=O)CSc1ccc(-c2ccco2)nn1,n,n,n,n,16µM,u
CCC(=O)NC1Cc2ccccc2C(c2ccccc2)C1 (stereo not given),x,n[19.4 µM],x,x,x,x
COC(=O)/C=C1\S/C(=N\N=C\CC(=O)OC)NC1=O,u,39.8µM,u,u,n,17.8µM
Cc1ccc(S(=O)(=O)NCC(=O)OCC(=O)c2cc(C)n(-c3ccccc3)c2C)cc1,n,n,n,n,n,n

# Bioassay records deposited in PubChem by National Center for Advancing Translational Sciences (NCATS).
